Measurements published in PubChem BioAssay AID1159580 (chemical genetic matrix, 2015).
Several values for one entry are separate records, joined by “and”; a condition that tells them apart may be missing. Identical values can stand only once. The whole screen tested about 5,500 compounds, of which about 2,000 (36%) were called active. About 18% were inconclusive and are not listed. Cut-off read from the data, not from the text of the source: active = normalized growth mostly below about 0.91 (no sharp cut-off); inconclusive = no clear call, values can overlap the other calls; inactive = mostly above about 0.92. Some of the results follow.

Experiment: chemical genetic growth profiling, strain panel (AID 1159580);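 note: tested at 20 µM; growth read once vehicle control cultures reached saturation at 30 °C; 1 = growth at the plate median or of vehicle wells; lower values mean less growth of the strain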
Details: S. cerevisiae deletion strains, growth OD

Measured: normalized growth

CCOC(=O)[C@H](CCc1ccccc1)N[C@@H](C)C(=O)N1[C@H](C(=O)O)C[C@@H]2CCC[C@@H]21
inactive: locus YAL013W, strain DEP1, hits give low values 1.01 | locus YAL021C, strain ccr4, hits give low values 1.01 | locus YAL026C, strain drs2, hits give low values 0.985 | locus YAL030W, strain snc1, hits give low values 0.995 | locus YBL061C, strain skt5, hits give low values 0.984 | locus YBR009C, strain hhf1, hits give low values 0.995 | locus YBR021W, strain FUR4, hits give low values 1 | locus YBR023C, strain chs3, hits give low values 0.983 | locus YBR171W, strain sec66, hits give low values 0.971 | locus YBR229C, strain ROT2, hits give low values 1.01 | locus YBR231C, strain swc5, hits give low values 0.982 | locus YBR279W, strain paf1, hits give low values 0.979 | locus YCL011C, strain gbp2, hits give low values 0.981 | locus YCL016C, strain dcc1, hits give low values 0.985 | locus YCL029C, strain bik1, hits give low values 1.01 | locus YCL061C, strain MRC1, hits give low values 0.982 | locus YCL069W, strain vba3, hits give low values 0.977 | locus YCR088W, strain abp1, hits give low values 0.978 | locus YDL005C, strain med2, hits give low values 0.981 | locus YDL035C, strain GPR1, hits give low values 1.01 | locus YDL040C, strain nat1, hits give low values 0.981 | locus YDL074C, strain BRE1, hits give low values 1.02 | locus YDL101C, strain DUN1, hits give low values 1.01 | locus YDL134C, strain PPH21, hits give low values 1.01 | locus YDL185W, strain tfp1, hits give low values 0.998 | locus YDL192W, strain arf1, hits give low values 1.02 | locus YDR001C, strain nth1, hits give low values 0.978 | locus YDR069C, strain doa4, hits give low values 1.01 | locus YDR101C, strain arx1, hits give low values 1.01 | locus YDR137W, strain rgp1, hits give low values 0.946 | locus YDR150W, strain NUM1, hits give low values 1.01 | locus YDR159W, strain sac3, hits give low values 0.987 | locus YDR162C, strain NBP2, hits give low values 1.03 | locus YDR195W, strain ref2 0.97 | locus YDR297W, strain sur2, hits give low values 0.981 | locus YDR318W, strain mcm21, hits give low values 1.02 | locus YDR334W, strain swr1, hits give low values 0.978 | locus YDR335W, strain msn5, hits give low values 0.985 | locus YDR388W, hits give low values 1.01 | locus YDR392W, strain spt3, hits give low values 0.974 | locus YDR502C, strain sam2, hits give low values 1.01 | locus YEL003W, strain gim4, hits give low values 0.981 | locus YEL037C, strain rad23, hits give low values 0.982 | locus YEL061C, strain CIN8 (second series), hits give low values 0.98 | locus YEL061C, strain CIN8, hits give low values 1.01 | locus YER015W, strain faa2, hits give low values 0.989 | locus YER016W, strain bim1, hits give low values 0.993 | locus YER110C, hits give low values 1.01 | locus YER111C, strain swi4, hits give low values 0.976 | locus YER155C, strain BEM2 (second series), hits give low values 0.972 | locus YER155C, strain BEM2, hits give low values 1 | locus YER167W, strain BCK2, hits give low values 1.01 | locus YFR010W, strain ubp6, hits give low values 0.989 | locus YGL078C, strain dbp3, hits give low values 1.01 | locus YGL086W, strain mad1, hits give low values 1.02 | locus YGL167C, strain pmr1, hits give low values 0.979 | locus YGL173C, strain kem1, hits give low values 0.969 | locus YGL227W, strain vid30, hits give low values 0.979 | locus YGL240W, strain doc1, hits give low values 1 | locus YGL248W, strain PDE1, hits give low values 1.01 | locus YGL253W, strain hxk2, hits give low values 0.996 | locus YGR078C, strain PAC10, hits give low values 1.01 | locus YGR135W, strain pre9, hits give low values 1.02 | locus YGR229C, strain SMI1, hits give low values 1.01 | locus YGR252W, strain gcn5, hits give low values 1.03 | locus YHR013C, strain ard1, hits give low values 0.956 | locus YHR027C, strain rpn1, hits give low values 0.979 | locus YHR030C, strain SLT2, hits give low values 1 and 1.01 | locus YHR079C, strain IRE1 (second series), hits give low values 1.01 | locus YHR079C, strain IRE1, hits give low values 1 | locus YHR094C, strain hxt1, hits give low values 1.02 | locus YHR129C, strain ARP1, hits give low values 1.01 | locus YHR142W, strain chs7, hits give low values 0.971 | locus YHR200W, strain rpn10, hits give low values 1.02 | locus YIL066C, strain RNR3, hits give low values 1.01 | locus YIL073C, strain SPO22, hits give low values 1.07 | locus YIL125W, strain kgd1, hits give low values 1.03 | locus YIR030C, strain dcg1, hits give low values 1.02 | locus YJL092W, strain hpr5, hits give low values 0.981 | locus YJL095W, strain BCK1 (second series), hits give low values 0.985 | locus YJL095W, strain BCK1, hits give low values 1 and 0.991 | locus YJL115W, strain asf1, hits give low values 0.986 | locus YJL129C, strain trk1, hits give low values 0.987 | locus YJL134W, strain LCB3, hits give low values 1.01 | locus YJL154C, strain vps35, hits give low values 0.978 | locus YJL164C, strain tpk1, hits give low values 0.995 | locus YJL166W, strain qcr8, hits give low values 0.99 | locus YJL168C, strain set2, hits give low values 1.02 | locus YJL187C, strain SWE1 (second series), hits give low values 1.01 | locus YJL187C, strain SWE1, hits give low values 0.985 | locus YJR043C, strain POL32, hits give low values 1.01 | locus YJR066W, strain TOR1, hits give low values 0.955
